This is one part of a sample in which hits are shown more often than they occur.
Pf Dd2 growth = inhibitors of Plasmodium falciparum Dd2 growth. P. falciparum Dd2 growth, SYBR Green, 72 h. Potency, µM (series often up to 28.9 µM), hits mostly inhibitors. 4.3% of 120,000 active. AID 1347417; active = well fitted inhibition curve with a large enough effect; note: nearly all actives have a fitted effect of over 65% in size
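Infected erythrocytes (Dd2, 0.3% parasitemia, 2.5% hematocrit final) are added to compound in RPMI-1640/Albumax II medium, grown 72 h at 37C in low oxygen, then lysed with saponin/Triton-X containing SYBR Green and read by fluorescence.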
Numbers stand for hits; – = inactive; [ ] = dose if it differs, or a comment.

SMILES	Pf Dd2 growth
O=C(NCCc1ccc(Cl)cc1)c1ccc2c(c1)N(Cc1ccccc1)CCS2	–
C[S+](=O)([O-])N1CCN(c2cccc(C=O)c2)C(=O)C1	–
COc1ccccc1C(=O)N1CCC2(CC1)NC(=O)N(c1cccc(F)c1)N2	–
CN(C)C[C@@H]1CN(Cc2ccccc2)C[C@H]1NC(=O)C1(C)CCOCC1	–
CNC(=O)c1cnn2c1CN([S+](C)(=O)[O-])CC2	–
CN(Cc1cc2n(n1)CCCNC2)CC1COCCO1 (centres undefined)	–
COc1cccc(CNC(=O)Cn2ccn3nc(-c4ccccc4)c(CO)c3c2=O)c1OC	–
Cc1ccc(OCC(=O)N2CCC(Cc3nc(-c4ccccc4)no3)CC2)cc1	–
COc1ccc(C(=O)Nc2cc3c(cc2C(=O)c2ccccc2Cl)OCCO3)cc1	–
O=C(C1CCCC1)N1CCCC(Cc2nc(C3CCOCC3)no2)C1 (centres undefined)	–
CCOC(=O)CCNC(=O)N1[C@@H]2CC[C@H]1CC(NC(=O)c1ccc(F)cc1)C2 (some centres undefined)	–
CS(=O)(=O)N(C1CC1)C1CCOC2(CCN(C(=O)c3ccc(F)cc3)CC2)C1 (centres undefined)	–
CC[C@H]1CN(C(=O)c2ccnc(Cl)c2)CC[C@H]1CC(=O)NCc1ccccc1	–
COC(=O)c1c(-c2ccc(Cl)cc2)noc1N1CCN(c2ccc(F)cc2)CC1	–
Cc1ccc(-n2nc(C)c3c(C(=O)Nc4ccccc4C(F)(F)F)cc(C)nc32)cc1	–
CC(C)(C)c1ccnc(N[C@H]2CO[C@H]3[C@@H]2OC[C@@H]3NC(=O)c2ccco2)n1	–
CC(C)CCN1CCC(N2CCN(C(=O)c3ccc(C(F)(F)F)cc3)CC2)C1=O (centres undefined)	–
CCOC(=O)C1CCN(C(=O)Cn2ncc3c4ccccc4n(Cc4ccccc4F)c3c2=O)CC1	–
COc1ccc(Br)cc1CNC(=O)CSc1n[nH]c(-c2ccccc2)n1	–
Clc1cc(Cl)cc(NC2CNC2)c1	22.4µM
Cc1ccc(NC(=O)C2CCCN(c3ncnc4onc(-c5ccc(F)cc5)c34)C2)c(Cl)c1 (centres undefined)	–
Cc1ccc(NC(=O)Nc2ccccc2)c(=O)n1CC(=O)NCC1CCCO1 (centres undefined)	–
C=CCCC(=O)N1CCOc2c(O)cc(-c3nc4ccccc4s3)cc2C1	11.2µM
Cc1cccc(NC(=O)c2c(NC(=O)c3cccs3)sc3c2CCC(C)C3)c1 (centres undefined)	–
Cc1cccc(OCCCCn2c(C3CC(=O)N(c4ccc(C)cc4C)C3)nc3ccccc32)c1 (centres undefined)	11.2µM
SMILES	Pf Dd2 growth
Cc1cc(C(=O)N[C@@H]2CN(Cc3ccccc3)C[C@H]2CN(C)C)n[nH]1	–
O=C(Cn1cccc1-c1nc(-c2ccc(F)cc2)no1)Nc1ccc(F)c(F)c1	–
CC(=O)NCC(=O)N1CC(F)(F)C[C@H]1c1nc(-c2ccccc2)no1	–
Cn1cnnc1-c1nn(C)c2c1CN(C(=O)c1n[nH]c3c1CCCCCC3)CC2	–
CCn1nccc1C(=O)N1CCC(c2noc(-c3cnccn3)n2)C1 (centres undefined)	–[5.79 µM]
COCC1CN(C)CC12CCN(S(=O)(=O)c1cnc[nH]1)CC2 (centres undefined)	–
COc1ccc(NC(=O)N2C[C@@H]3C[C@H](C2)c2ccc(NC(=O)C4CCCCC4)c(=O)n2C3)cc1	–
CN1C(=O)CS(=O)(=O)C12CCN(C(=O)COc1ccc(F)cc1)CC2	–
O=C(CC1CCS(=O)(=O)C1)N1CCCC(c2ccccc2)(c2ccccc2)C1 (centres undefined)	–
O=C1N[C@H](CCC(=O)N2CCC(c3nnc4ccccn34)CC2)C(=O)Nc2ccccc21	–
CC(C)CN1C(=O)c2cccn2CC1C(=O)NCc1cccc(C(F)(F)F)c1 (centres undefined)	–
Cc1cc(C)c2nonc2c1S(=O)(=O)N1C[C@@H](N(C)C)[C@H](C(C)C)C1	11µM
COC(=O)c1c(NC(=O)/C=C/c2ccc(OC)c(OC)c2)sc2c1CCC2	–
OC(c1ccc2c(c1)CCO2)c1nc(Nc2cccc(C(F)(F)F)c2)n[nH]1 (centres undefined)	–
CN(C)C1(Cc2cc(-c3ccc(F)cc3)on2)COC1	–
COc1ccc(-c2nc3c(C)cccc3cc2CN2CC[C@@H](O)C2)cc1	–
COc1ccccc1NC(=O)c1c(NC(=O)c2ccccc2Cl)sc2c1CCC2	–
CN(C)C[C@@H]1CN(C2CCOCC2)C[C@H]1NC(=O)c1ccc(F)c(Cl)c1	–
COc1ccc(N2CC(C(=O)N3CCC(C(=O)NCc4ccc(F)cc4)C3)NC2=O)cc1 (centres undefined)	–
Cc1ccc(-c2cc3c(=O)n(CCNC(=O)c4ccc(N(C)C)cc4)ccn3n2)c(C)c1	10µM
CCCc1cc(C(=O)NCCc2nc(-c3ccccn3)no2)n[nH]1	–
COC(=O)c1cn([C@H]2CO[C@H]3[C@@H]2OC[C@H]3OC(=O)Nc2ccccc2)nn1	–
Cc1cccc(CN2CCc3nc(N4CCN(C)CC4)[nH]c(=O)c3CC2)c1	–[5.79 µM]
CC(C)C[C@@H]1N[C@H](C(=O)N2CCC(NC(=O)c3ccccc3)CC2)Cc2c[nH]c3cccc1c23	10µM
CCC(=O)C1=C(c2cccc(OC)c2)N(C(=O)CC)n2c(nnc2C2CCCCC2)S1	2.8µM
SMILES	Pf Dd2 growth
O=C(c1ccc2c(c1)N(Cc1ccc(Cl)cc1)C(=O)c1ccccc1S2=O)N1CCCCC1 (centres undefined)	–
O=C(Nc1cccn2cnnc12)c1ccc(S(=O)(=O)NCCO)cc1	–
CCN1c2cc(C(=O)NCc3ccccc3C)ccc2C(=O)N2CCCCCC21 (centres undefined)	6.3µM
Cn1nccc1C(=O)N1C[C@@H](COCC2CC2)[C@H](c2ccccn2)C1	–
Cc1noc(C)c1CCC(=O)N1CCN(Cc2ccccc2)CC(O)C1 (centres undefined)	–
CN1C(=O)CS(=O)C12CCN(C(=O)CCCc1ccccc1)CC2 (centres undefined)	–
C[C@H](O)c1onc(-c2ccc(F)cc2)c1C(=O)NC(C)(C)C	–
OCCC1CN(c2nc(-c3ccccc3)nc3c2CCC3)CCN1C1CCCC1 (centres undefined)	10µM
CCOc1ccc(NC(=O)c2cc3cc4cc(OC)ccc4nc3s2)cc1	–
COc1cc(C2c3c(-c4ccccc4O)n[nH]c3C(=O)N2CCO)ccc1OCC(C)C (centres undefined)	10µM
CCN(C(=O)Cn1c(=O)n(-c2ccccc2)c(=O)c2ccc(C(=O)NCc3ccc4c(c3)OCO4)cc21)c1cccc(C)c1	7.1µM
Cc1ccc(-n2cc(-c3ccccc3)c3c(N4CCC(C)CC4)ncnc32)cc1Cl	–
CCOc1ccc(-c2nnc3n2CCCC3)cc1OCC	–
COc1cccc(-c2cc(-c3c(C)noc3C)cc3c2C(=O)N(C)C3=O)c1OC	–
Cc1cccc(C(=O)N2CCC(N3C(=O)C4(CCCCC4)C3c3ccncc3)CC2)c1 (centres undefined)	6.31µM
COc1ccc(-c2noc(N3CCC(C(=O)Nc4ccc(OC)c(OC)c4)CC3)n2)cc1	–
COC(=O)c1c(NC(C)=O)c2cc(NC(C)CC(C)(C)O)cnc2n1CCc1ccc(OC)cc1 (centres undefined)	–
CCOc1ccc(C(=O)NC2CCN(c3cnn(CC)c(=O)c3)CC2)cc1	–
CC(C)NC(=O)N(C1CC1)C1CCOC2(CCN(C(=O)c3n[nH]c4ccccc34)CC2)C1 (centres undefined)	–
CC(C)N1C[C@H](O)C[C@H]1c1nnc2n1CCN(C(=O)c1ccc3ncccc3c1)CC2	–
Cc1ccc(C)c(N2CCN(CCCNC(=O)Cn3ncc4c5ccccc5n(C)c4c3=O)CC2)c1	–
CCC1CN(C(=O)N2CCC(C(=O)NCCC3=CCCCC3)CC2)c2cc(C)ccc2O1 (centres undefined)	12.6µM
Cc1noc(C)c1-c1cc(-c2ccccc2F)cn2cncc12	7.08µM
NS(=O)(=O)c1ccc(NC(=O)CN2C(=O)COc3ccc(Cl)cc32)cc1	0.708µM
